From PubChem BioAssay AID2629 (Broad Institute, 2010)
The whole screen tested about 320,000 compounds, of which about 1,900 (0.59%) were called active. The sample holds actives, similar compounds and a random draw of the others, so the mix is not that of the screen. Values without a mark were called inactive. Rule as the data show it: active = inhibition mostly above about 10% (no sharp cut-off); inactive = mostly below about 6.7%.

The compounds below were run against Protein LANA1 (Human herpesvirus 8 type P (isolate GK18)) (UniProt Q9QR71) (assay: blockers of LANA interaction with H2A/H2B – biochemical, FP readout, HTS, primary screen (AID 2629)). Conditions: cell-free LANA-H2A/H2B peptide, fluorescence polarization, active compounds read high, concentration not given here.
Chain of Protein LANA1 (Human herpesvirus 8 type P (isolate GK18)) (Q9QR71 whole entry, looked up): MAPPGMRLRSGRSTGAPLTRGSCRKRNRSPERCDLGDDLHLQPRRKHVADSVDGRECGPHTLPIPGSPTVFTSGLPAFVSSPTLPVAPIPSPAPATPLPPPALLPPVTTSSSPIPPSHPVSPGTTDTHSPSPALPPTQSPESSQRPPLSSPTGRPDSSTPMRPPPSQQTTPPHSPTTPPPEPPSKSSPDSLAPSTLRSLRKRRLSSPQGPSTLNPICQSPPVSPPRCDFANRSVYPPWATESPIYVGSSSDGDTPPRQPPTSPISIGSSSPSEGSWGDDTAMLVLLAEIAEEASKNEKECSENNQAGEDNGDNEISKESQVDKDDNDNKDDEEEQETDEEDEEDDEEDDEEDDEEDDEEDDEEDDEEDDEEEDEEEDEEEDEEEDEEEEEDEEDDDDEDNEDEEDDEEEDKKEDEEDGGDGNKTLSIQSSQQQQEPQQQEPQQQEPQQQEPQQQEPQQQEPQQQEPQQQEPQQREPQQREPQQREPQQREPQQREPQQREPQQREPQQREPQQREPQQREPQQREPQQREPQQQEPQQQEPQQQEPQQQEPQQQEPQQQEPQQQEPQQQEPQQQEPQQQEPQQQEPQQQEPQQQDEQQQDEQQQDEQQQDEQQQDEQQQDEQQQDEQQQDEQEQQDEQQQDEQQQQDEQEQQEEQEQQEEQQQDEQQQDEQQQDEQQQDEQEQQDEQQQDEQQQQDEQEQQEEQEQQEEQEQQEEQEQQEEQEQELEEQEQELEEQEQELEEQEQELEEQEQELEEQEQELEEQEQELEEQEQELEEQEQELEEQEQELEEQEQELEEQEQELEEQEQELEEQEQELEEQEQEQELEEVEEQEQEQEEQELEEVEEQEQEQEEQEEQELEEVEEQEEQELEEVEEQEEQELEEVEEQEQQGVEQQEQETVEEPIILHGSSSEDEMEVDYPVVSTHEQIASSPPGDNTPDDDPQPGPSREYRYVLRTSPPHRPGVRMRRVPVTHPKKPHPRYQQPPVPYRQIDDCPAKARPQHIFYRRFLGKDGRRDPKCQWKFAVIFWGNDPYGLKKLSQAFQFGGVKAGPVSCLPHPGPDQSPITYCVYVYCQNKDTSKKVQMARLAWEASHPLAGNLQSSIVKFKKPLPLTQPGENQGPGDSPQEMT

Row | Structure (SMILES) | inhibition
1 | O=C(NNC(=O)c1cnccc1C(F)(F)F)c1ccc(Cl)cc1 | 1.78%
2 | CC(=O)Nc1ccc(S(=O)(=O)NC2(C(F)(F)F)C(=O)Nc3c2c(=O)[nH]c(=O)n3Cc2ccccc2)cc1 (stereo not given) | -2.71%
3 | O=C(Cn1nnc2ccccc2c1=O)Nc1cc(C(F)(F)F)ccc1N1CCOCC1 | 15.8% (active)
4 | CCOC(=O)c1[nH]c2ccc(OC)cc2c1NC(=O)CCN1CCN(Cc2ccccc2)CC1 | 38.6% (active)
5 | O=C(CSc1nnc(-c2ccccc2O)o1)NC1CCCCC1 | 3.2%
6 | Cc1ccc(S(=O)(=O)N2CCN(C(=O)c3ccccc3-c3nc4ccccc4s3)CC2)c(C)c1 | 5.83%
7 | Cc1onc(-c2ccccc2)c1C(=O)Nc1ccccc1C#N | 1.04%
8 | O=C(Nc1nnc(-c2ccccc2)o1)c1cc(-c2cccs2)nc2ccccc12 | 14.9% (active)
9 | CC1=C(C(=O)OCc2ccccc2)C(c2ccco2)n2ncnc2N1 (stereo not given) | -3.53%
10 | O=C(Nc1ccccc1F)c1ccc2c(c1)OCO2 | -1.38%
11 | O=C(NCC1CCCO1)C1CCN(C2CCN(C(=O)C3CCCCC3)CC2)CC1 (stereo not given) | 0.649%
12 | O=C(/C=C/Nc1ccc(S(=O)(=O)Nc2cnc3ccccc3n2)cc1)c1cccnc1 | 5.47%
13 | CCOc1cc(C2C(C(=O)c3ccco3)=C(O)C(=O)N2Cc2ccccc2)ccc1O (stereo not given) | 2.24%
14 | O=C(/C=C/Nc1ccccc1)c1cnc(-c2ccccc2)s1 | 0.792%
15 | Cc1onc(-c2ccccc2Cl)c1C(=O)NCCn1ccc2ccccc21 | -5.8%
16 | Cc1ccc2c(c1)C(c1ccccc1)N(C(=O)c1ccc(F)cc1)CC(=O)N2 (stereo not given) | -6.68%
17 | COc1ccc(OC)c(NC(=O)CSc2nc(N)c(-c3ccccc3)c(=O)[nH]2)c1 | 4.91%
18 | N#CCCn1ncc2ccccc21 | 4.72%
19 | CCOC(=O)c1cc2cc3ccccc3cc2oc1=O | 16.8% (active)
20 | Cc1ccc(CCN2CC(C(=O)NCCc3ccccc3)CC2=O)cc1 (stereo not given) | 18.8%
21 | CCn1c(SCC(=O)NNC(=O)c2ccc(OC)cc2)nnc1C(C)C | -0.104%
22 | COc1ccc(Cc2cc(-c3ccc(F)cc3)n[nH]c2=O)cc1 | -1.23%
23 | COc1ccc(CCc2nnc(CCC(=O)NCc3cnn(-c4ccccc4C)c3)o2)cc1 | 16.6%

Row | Structure (SMILES) | inhibition
24 | COC(=O)c1ccc(SCc2ccccc2)nc1 | 60.3% (active)
25 | Cc1ccc(C2NC(C(=O)O)CS2)cc1 (stereo not given) | 1.22%
26 | COc1ccc2oc(=N)c(C(=O)Nc3ccc(Br)cc3)cc2c1 | 1.77%
27 | COc1cccc(CN2CCN(Cc3ccc4cccc(F)c4n3)CC2CCO)c1 (stereo not given) | -3.14%
28 | CCN(C(=O)COC(=O)c1ccccc1O)c1cccc2ccccc12 | 4.86%
29 | COc1ccc(S(=O)(=O)N(C)C[C@@H]2Oc3ccc(NC(=O)Nc4c(C)noc4C)cc3C(=O)N([C@H](C)CO)C[C@@H]2C)cc1 | 4.41%
30 | O=C1COc2ccc(C(=O)COC(=O)C3CC(O)CN3S(=O)(=O)c3ccc(Cl)cc3)cc2N1 (stereo not given) | -4.73%
31 | O=C(Cc1ccccc1)NC(=S)Nc1ccc(N2CCCCC2)cc1 | 2.3%
32 | CS(=O)(=O)N1CCN(CC(=O)NC2CCCC2)CC1 | 3.66%
33 | NC(=O)COC(=O)c1sc2cc(F)ccc2c1Cl | 0.759%
34 | Brc1ccc(C2=CC(c3ccco3)n3ncnc3N2)cc1 (stereo not given) | 35% (active)
35 | O=C(CN1CCN(c2ncccn2)CC1)Nc1ccccc1C(F)(F)F | 0.982%
36 | COc1ccc(NC(=O)CSc2nc(SC)ns2)c(OC)c1 | 0.787%
37 | CCS(=O)(=O)n1nc(-c2ccccc2)nc1SCc1ccccc1 | 0.944%
38 | CCCCNc1nc2c(c(=O)[nH]c(=O)n2C)n1CCOc1ccccc1 | -0.364%
39 | CC1=NN(C(=O)c2ccc(Br)cc2)C(O)(c2ccccc2)C1 (stereo not given) | 15.6% (active)
40 | Oc1ccccc1N1CCN(C(=S)NCc2ccccc2)CC1 | 18.4% (active)
41 | CSCCC(NS(=O)(=O)c1ccc(C)cc1)C(=O)N1CCCC1 (stereo not given) | 10.1% (active)
42 | Cc1nn(C)cc1N1C(=O)c2cccc3c(N)ccc(c23)C1=O | 101% (active)
43 | COc1ccc(C(=O)COC(=O)C(O)c2ccccc2)c(OC)c1 (stereo not given) | -6.19%
44 | N#CC1=C(SCc2ccc(C#N)cc2)N=C(N)C(c2nc(-c3ccccc3)cs2)C12CCCCC2 (stereo not given) | 5.1%
45 | CC(=O)c1cc(C#N)c(SCC(=O)C(C)(C)C)nc1C | -1.09%
46 | Nc1ncc(CN2CCCC(C(=O)Nc3ccc(-c4ccco4)cc3)C2)cn1 (stereo not given) | 3.49%

Row | Structure (SMILES) | inhibition
47 | Cc1cc(NC(=O)CN2C(=O)NC(CC(C)C)C2=O)no1 (stereo not given) | -2.81%
48 | CN(Cc1ccc(CNC[C@H]2O[C@@H](n3cnc4c(N)ncnc43)[C@H](O)[C@@H]2O)o1)S(C)(=O)=O | 1.32%
49 | O=C(CN1CCCC1)Nc1sc2c(c1C(=O)Nc1ccccc1)CCCC2 | -9.6%
50 | CSCC[C@H](NC(=O)N1CCn2c1nc1ccccc12)C(=O)NC1CCCCC1 | -4.45%
51 | O=C(CCn1nnc2ccccc2c1=O)N[C@@H](Cc1c[nH]c2ccccc12)C(=O)O | -3.09%
52 | COc1ccc(C(=O)NCCn2nc(C)cc2C)cc1OC1CCN(C(C)=O)CC1 | 0.74%
53 | CCCCCCCCCCOC(=O)Cn1c(COc2cccc(OC)c2)[n+](C)c2ccccc21 | 6.12%
54 | CN(C)S(=O)(=O)c1ccc(NC(=O)COC(=O)c2n[nH]c3ccccc23)cc1 | 15.3% (active)
55 | O=C1C=CC(=O)N1c1ccc(N2CCCCC2)cc1 | 6.75% (active)
56 | COc1ccc(NC(=O)Nc2ccc3c(c2)C(=O)N([C@H](C)CO)C[C@H](C)[C@@H](CN(C)C(=O)Nc2ccc4c(c2)OCO4)O3)cc1 | 1.05%
57 | Oc1ccc(-c2onc3ccc(Cl)cc23)cc1 | 3.12%
58 | CCCCSCCCNC(=O)C1CCC(CNS(=O)(=O)c2ccc(NC(C)=O)cc2)CC1 (stereo not given) | -3.44%
59 | O=C(CN1C(=O)CCC1=O)Nc1ccc(S(=O)(=O)N2CCOCC2)cc1 | 1.75%
60 | OC1CSc2nc3ccccc3n2C1 (stereo not given) | 0.181%
61 | COc1ccc(C2C=C(c3ccc(Br)cc3)Nc3nc(NS(C)(=O)=O)nn32)cc1 (stereo not given) | 31.6% (active)
62 | CCc1ccc(OCC(=O)NCC(c2ccc(Cl)cc2)N2CCCCC2)cc1 (stereo not given) | -1.04%
63 | Cc1ccccc1-n1cc(CNC(=O)CC2C(=O)NCCN2C/C=C/c2ccccc2)cn1 (stereo not given) | -1.56%
64 | c1ccc(CN=C2Nc3ccccc3CS2)nc1 | -3.85%
65 | O=C(NCc1cccs1)C1CCN(S(=O)(=O)c2ccc3c(c2)OCCO3)CC1 | -3.5%
66 | O=S(=O)(NC1CCCCC1N1CCCCC1)c1ccc(Cl)cc1 (stereo not given) | 9.78%
67 | CC(OC(=O)c1ccc2noc(-c3ccccc3)c2c1)C(N)=O (stereo not given) | -5.93%
68 | Cn1c(=O)c(=O)n(C)c2cc(S(=O)(=O)NCCN3CCN(c4ccccc4F)CC3)ccc21 | 2.45%
69 | O=C(O)c1ccc2c3c(cccc13)C(=O)N(OS(=O)(=O)c1ccccc1)C2=O | 1.71%

Row | Structure (SMILES) | inhibition
70 | CC(C(=O)N1CCc2ccccc21)N(C)CC(=O)Nc1ccc(F)cc1 (stereo not given) | 4.45%
71 | O=C(OCC(=O)N1CCOCC1)c1ccc2ccccc2c1 | -0.101%
72 | CCN(CC)CCN(C(=O)c1cccc([N+](=O)[O-])c1)c1nc2ccc(OC)cc2s1 | 10.8% (active)
73 | COc1ccc(/C=C/C(=O)c2cc(Br)ccc(=O)c2O)cc1 | 182% (active)
74 | COC(=O)[C@@H](Cc1ccccc1)NC(=O)NCCc1ccccc1 | -0.105%
75 | O=C(NCCCN1CCOCC1)c1ccc2c(c1)N(Cc1cccc(F)c1)C(=O)c1ccccc1S2 | -7.56%
76 | COCCNc1ncnc2c1nc1n2CCCC1 | 3%
77 | Cc1cccnc1NC(=O)Cn1c(=O)oc2ccccc21 | 10.8%
78 | O=C(CNC(=O)OCc1ccccc1)Oc1cc2oc(=O)cc(-c3ccccc3)c2cc1Cl | 22.2% (active)
79 | O=C1C=C(c2ccnc3cc(Cl)ccc23)C[C@@H](c2ccc3c(c2)OCO3)C1 | 0.0706%
80 | COc1cc(C(=O)Nc2ncccc2C)ccc1OCC(=O)N1CCOCC1 | -0.868%
81 | COc1ccc(NC(=O)CSc2nc(N)c(-c3ccccc3)c(=O)[nH]2)cc1 | 12.1% (active)
82 | O=C(CSc1nc2ccccc2c(=O)n1-c1ccccc1F)N1CCOCC1 | -5.04%
83 | CCCCNc1ccc(C(=O)Nc2cccc(C)n2)cc1[N+](=O)[O-] | -3.43%
84 | Cc1ccc(C(=O)COC(=O)CCN2C(=O)C3C4CCC(C4)C3C2=O)cc1C (stereo not given) | 0.254%
85 | Cc1cc(Nc2cc(N3CCN(C)CC3)nc(Sc3ccc(NC(=O)C4CC4)cc3)n2)n[nH]1 | 1.71%
86 | CN(C(=O)c1cc2c(=O)n3ccccc3nc2s1)C1CCCCC1 | -5.4%
87 | COc1ccc(F)cc1C(=O)C1CCCN(C(=O)CCc2ccccn2)C1 (stereo not given) | -0.521%
88 | CCCCSc1[nH]c(=O)c(C(=O)OCC)cc1C#N | 3.53%
89 | C=CCC[C@@H](Cc1ccc(F)cc1)C(=O)OC[C@H](Cc1c[nH]c2ccccc12)NC(=O)[C@@H](CC=C)CC(=O)N(CCO)Cc1ccccc1 | 3.67%
90 | CCC(C)[C@H](NC(=O)N1c2ccccc2NC(=O)[C@@H]1C(C)C)C(=O)N[C@@H](Cc1ccccc1)C(=O)O (stereo not given in full) | 0.386%
